From PubChem BioAssay
Compounds with a hit are over-represented: about 1.4% of the library has one in this group of screens.
a7 integrin act = qHTS for Activators of Integrin-Mediated Alleviation for Muscular Dystrophy; alpha7betagal myoblasts, beta-gal FDG fluorescence, 48 h; Potency, µM (top dose mostly 38.3 µM), for inactives: at the top dose activation, usual class: activators; hit rate 0.064% among 350,000;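 further: potency means the concentration at half of the fitted maximal effect; 100% = response of the positive control SU9516; nearly all actives have a fitted effect of over 60% in size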
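alpha7betagal+/- myoblasts (passage 13, 250/well) treated 48 h at 37C with compounds at 1:260 dilution of DMSO stock. Lysed, then beta-galactosidase activity read as FDG fluorescence (ex 480/em 540) after 30 min, with pre-read for autofluorescence.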
BRCA1 expr act = qHTS Assay to Identify Small Molecule Activators of BRCA1 Expression; Potency, µM (doses to about 46.1 µM), for the others: top-dose activation, usual class: activators; MCF7-BRCA1-FFLuc reporter, luminescence, 48 h; response scale: scaled: vehicle 0%, 10 µM genistein 100%; AID 624202, 2012; hit rate 1.1% among 380,000; further: potency means the concentration at half of the fitted maximal effect; nearly all actives have a fitted effect of over 80% in size
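MCF7-BRCA1-FFLuc, 2000 cells/well; 2 h attach, 37 °C/5% CO2; compound 48 h; luciferase substrate 15 min; luminescence end-point. Norm. to genistein 10 microM max activation and DMSO; concentration-response curves fitted.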
BCR signal inh = qHTS Assay to Find Inhibitors of Chronic Active B-Cell Receptor Signaling. ABC-DLBCL IkBa-CBG/CBR reporter, luminescence ratio, 4 h. Potency, µM (doses to about 46.1 µM), without a hit: at the highest dose activity change, negative = inhibition, hits mostly inhibitors. hit rate 0.05% among 340,000. AID 493014, 2011; active means well fitted inhibition curve with a large enough effect in the signal ratio, with a control signal flat, not every such curve was filed as active; inconclusive means small, poorly fitted or top-dose-only effect, or effect the other way, or a change in a side signal; the % refers to the signal ratio;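 further: potency means the concentration at half of the fitted maximal effect; plate controls were basal doxycycline-induced cells for no effect and cells given 10 µM MG132 for full effect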
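Compounds up to 46 uM were incubated four hours with TMD8 cells whose green CBG68 luciferase is fused to IkappaBalpha; red CBR luminescence normalised the signal, and concentration-effect curves were fitted to fusion, red and ratio data.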
N370S GC mod = qHTS Assay for Inhibitors and Activators of N370S glucocerebrosidase as a Potential Chaperone Treatment of Gaucher Disease; Lysosomal acid glucosylceramidase (Homo sapiens), P04062; N370S GC spleen homogenate, 4MU-glucoside fluorescence; Potency, µM (titrated, usually from 59.4 µM), for inactives: top-dose activity change, negative = inhibition, usual class: inhibitors; hit rate 0.092% among 330,000; AID 2101, 2009;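 further: potency means the concentration at half of the fitted maximal effect; 0% = full enzyme activity and -100% = no enzyme basal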
IL-2 act = qHTS of IL-2 Activators | IL-2 activation reporter assay, cell-based qHTS; stimulated with anti-CD3/CD4/CD28 beads; in transgenic mouse T cells | activation, % (series mostly up to about 46 µM) | hit rate 0.065% among 360,000 | AID 652025, 2013; in the data active means activation above about 50%; inconclusive means mostly about 30% to 49%; further: 0% is about no effect
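Unstimulated transgenic mouse T cells, 750 per well, received compound and, after 60 minutes, anti-CD3/anti-CD4 bead plus anti-CD28 stimulation. EGFP and DsRed were quantified after 18 hours.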
Nrf2 ARE act = qHTS of Nrf2 Activators; AREc32 ARE-luciferase reporter (MCF7-derived line), luminescence, 24 h; Potency, µM (highest dose often 46.1 µM), for the others: at the top dose activation, hits mostly activators; hit rate 0.31% among 410,000; AID 624171, 2012; further: potency means the concentration at half of the fitted maximal effect; % of control where 0% means no effect; nearly all actives have a fitted effect of over 65% in size
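AREc32 cells carrying an ARE-driven firefly luciferase, 1000 cells/well in OPTI-MEM with 5% FBS, dosed after overnight attachment and incubated 24 hr at 37 deg C. Steady-Glo luminescence read after 30 min at RT.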
* = called active by the depositor; u = inconclusive; x = no result shown; [ ] = remark or other dose. Unless noted, the call rests on the fitted dose curve; in most records, active means well fitted curve in the direction sought with a large enough effect; inconclusive means small, poorly fitted or top-dose-only effect, or another doubt; inactive means no such curve, though single readings can be large; an effect the other way counts as inactive or inconclusive.

SMILES	a7 integrin act	BRCA1 expr act	BCR signal inh	N370S GC mod	IL-2 act	Nrf2 ARE act
C/C(=N\Nc1ncc(Cl)cc1Cl)c1ccc2c(c1)OCO2	8%	5.6µM*	u	4%	-1	4%
O=C(Nc1nc2ccc(Br)cc2s1)c1ccco1	11%	u	u	0%	0	7.9µM*
COc1ccc(NS(=O)(=O)c2cc(-c3cnc(C4CC4)o3)ccc2C)cc1	-33%	-13%	13µM*	-5%	0	4%
Cc1cc(Cl)ccc1OCC(=O)Nc1cccc(-c2nc3ccccc3o2)c1	x	10%	x	x	x	x
Clc1nc2sccn2c1/C=N/n1cnc2ccccc21	-7%	-46%	3%	26%	-2	3.2µM*
CCOc1ccc(NC(=O)COc2ccc(OC)cc2)cc1	u	27%	u	-5%	0	-1%
O=C(c1cc2ccccc2o1)N1CCCCCC1	2%	8.9µM*	u	5%	-4	3%
Nc1ccc(/C=C/c2ccnc3ccccc23)cc1[N+](=O)[O-]	x	56%	x	x	x	x
CCC(=O)N(Cc1ccco1)c1nc(-c2ccc(OC)cc2)cs1	-21%	42%	u	3%	0	0%
Cc1ccc(/C=[N+](\[O-])c2ccc(N(C)C)cc2)c2nsnc12	-61%	-77%	10µM*	-10%	1	0%
COc1ccc(-c2cc(OC(=O)c3ccccc3Cl)c3c(C)oc(C)c3c(=O)c2)cc1OC	x	x	x	x	x	10%
Oc1ccc(/C=N/Nc2nccnc2Cl)cc1	9%	71%	u	-18%	-1	6%
CCCCOc1ccc(C(=O)Nc2ccc(SC(F)F)cc2)cc1OC	19%	-11%	-1%	11%	-3	2%
CCCCOc1ccc(-c2ncc(N)cn2)cc1	-3%	2.5µM*	u	10%	0	5%
CCn1c(=N)n(CC(=O)c2ccco2)c2ccccc21	-39%	2%[1.84 µM]	5%	-3%	-1	10µM*
Cc1ccc2c(c1)c(=O)c1ccccc1n2CCCC(=O)Nc1ccc(F)cc1F	x	x	x	x	x	0%
CC(=O)c1cccc(NC(=S)NC(=O)c2ccc(C)cc2)c1	6%	7.9µM*	0%	2%	5	3%
CCOc1ccccc1-c1nnc2n1N=C(c1c(OC)cccc1OC)CS2	x	x	x	-11%	x	x
C#CCOCCOCCOCCNc1nc(N2CCN(C(=O)CCCCCCCCCCNC(=O)[C@@H](CCSC)n3cc(CCO)nn3)CC2)nc(N2CCN(C(=O)CCCCCCCCCCNC(=O)[C@H](CCCN=C(N)N)n3cc(C[C@@H](C)CC)nn3)CC2)n1	-28%	-60%	u	7.9µM*	-1	-1%
Cn1nc(C(=O)Nc2nc3ccccc3[nH]2)ccc1=O	4%	7.9µM*	u	0%	-2	7%
COc1ccc(C(CNC(=O)COc2cc(C)cc(C)c2)N2CCOCC2)cc1 (centres undefined)	x	x	x	x	x	3%
CCOc1ccc(N(CC(=O)Nc2ccc(C)cc2)S(=O)(=O)c2c(C)[nH]c(=O)[nH]c2=O)cc1	0%	5%	1%	2.8µM*	0	0%
c1ccc2c(CCc3c[nH]c4ccccc34)ccnc2c1	x	-23%	x	x	x	x
Cc1ccc(O)c(NC(=S)NC(=O)C(C)C)c1	-6%	u	0%	-4%	0	24%
CCOC(=O)c1cc(-c2ccc(OC)cc2)n[nH]1	-15%	11µM*	u	-16%	0	4%
COc1ccc(OC)c(NC(=O)CSc2n[nH]c(-c3ccccc3Cl)n2)c1	x	x	x	x	x	5%
COC(=O)c1ccc(CNC(=O)COC(=O)C2CCC(C(C)(C)C)CC2)cc1 (centres undefined)	-9%	-2%	-1%	7%	-4	0%
C=CCn1cccc(C(=O)Nc2ccc(Cl)cc2)c1=O	-58%	5.6µM*	1%	16%	0	9%
